Assay results as given in PubChem BioAssay AID1347426 (Functional Genomics Laboratory (NCATS/FGL), 2020).
Hit rate of the full screen: of about 31,000 sequences, about 1,400 (4.5%) were called active. Only a selection was taken, and actives are over-represented in it overall. A number with no mark means an inactive call.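 Rule for the calls: active = median seed-adjusted z-score above 1 or below -1; inactive = the rest.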

Assay: Novel Modifiers of Survival Motor Neuron (SMN) Protein: Gene Identification via Genome-wide siRNA Screen;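 note: luminescence tracks full-length SMN protein made from the SMN2 reporter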
Conditions: HEK293T SMN2-luciferase reporter, siRNA knockdown, 72 h; actives lie on both sides
How it was run: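 Luciferase signal, proportional to full-length SMN made from an SMN2 cDNA reporter in stable HEK293T cells, was read 72 h after siRNA reverse transfection. Values were expressed as MAD scores after non-targeting-control normalization and log10 conversion; seed analysis flagged off-targets.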

Sequence | median seed-adjusted z-score
GGGUCGACCUAUUUCCGAATT against DYSF | -0.23
AGACCGCACUGACAGAGGATT against BAIAP2 | -0.0497
CAGAGGAACUGACACCAUUTT against ETFA | -0.0619
CCCUGACUGCAACUGCUUUTT against LDLRAD2 | -0.459
GGCUUAGGAUGGAGACCUATT against TGDS | -0.196
GGGAUUCCAUUGACCAGAATT against PLCG2 | 0
GAUUAUAAGUAUCUACGUUTT against GTPBP4 | 1.01 (active)
GAGUAGUUUAGAUAAGUUATT against SPAG9 | 0.0795
CAAACGUAUUAGUUCAGCATT against KIF20B | 0
GCAUGGUACUCUAUAGUCUTT against FAT4 | -0.363
AACCCAUCGUUCCAUAUUATT against PPOX | 0.519
GGAUGGGCAUGUUGAGAGATT against NUDT9 | 0.277
GGACGAUGUCUACAGCCUATT against SIN3B | 0.509
ACACAGCUGUUGUACCUCATT against MAP4 | 1.67 (active)
GGAAUUCUUUGGGCUGAAATT against MMP1 | 0.205
CACUCGAAAUUUUGAAGCATT against CHD4 | 0.625
GAUGUAAACCCUGAACUAATT against CSRP2 | -0.829
GUAACAACAUCAUCCUAGATT against HSPG2 | 0.478
CAUAGAAGCGGAUACUUAUTT against GALM | -0.111
CGUUAUGCCUGGUCUCCUATT against SPPL3 | 0.652
GGAGCGGUUCAGAUCAAUATT against RAB39 | -0.408
GACCGACAUUUGUGAAGAATT against ZNF547 | 0.099
GUCCUUAUCUUUGCAAAUATT against ARL5B | -0.506

Sequence | median seed-adjusted z-score
GGCUGUAAACUGCGCAUCATT against APOBEC2 | 0.232
UGCCCGCUGUAGAUGAGAATT against APOC2 | -0.0599
GACUGAAUGUUUAUACAGUTT against OSBPL1A | 0.0845
CUUUCACACUCGACACUGATT against HOXA2 | 0.335
GACGACUUCUUGAACAGAATT against ZNF207 | -3.1 (active)
GCCUCUAUUUGAUAAGCGATT against NAP1L1 | 0.263
AGUCCAAGGUGAUUACGCUTT against CPSF1 | 3.29 (active)
GCGAAGUGUUCAGACCAAATT against HEATR1 | -0.115
CCCAUAUGAUUACCCAUUUTT against MYH2 | -0.73
AGUACUUUGUAUUGGGAUATT against RCE1 | -1.19 (active)
GGAGCUGAAUGAGCUGACATT against OSBPL7 | 0
CCAUCAUGCUUGAUCGGGATT against SLC4A4 | 0.43
GAGCUGGGAUGAUAAAGAUTT against AGPAT2 | 0.38
AGAGUGACCUGAUUGAGCATT against CSNK2B | -1.62 (active)
GUGUGGUACAGAACAUUUATT against GUCA1C | -0.617
CGGUUCCUUUAUUACCAAATT against TNFRSF21 | 0.225
AGACCAUCGCAGAGACAGATT against SLC31A2 | 0.401
CCUUGAUAGUGGUCGGGAATT against OSBPL3 | 0.0159
GGCUUCUUCUAUUCAAUUUTT against BCL6B | 0
CUACUGGACUGAUCAAGCUTT against CTCFL | -0.362
CAGAUGUCAUGAAUCAAGATT against RPUSD2 | -0.215
CCGUUAGACCAGAACGGAATT against MGA | 0.0136
GGACGGAAGAUUUUCGUAUTT against SR140 | 1.16 (active)

Sequence | median seed-adjusted z-score
CCUCAGAACCGGCAAGAAATT against TNFAIP1 | 0.0766
CCUUAGUUCUUCCUCGGAATT against PARP12 | -0.287
CGGUAUCACCGUUGAUGAATT against ARID1A | -1.14 (active)
GCCUAGAGGACUACAAGAATT against FZD8 | -0.177
CAGUAGUGUUGGUAGACCATT against HADH | 1.11 (active)
CCUCGAGGAGAUUAACAAATT against NPEPL1 | 1.12 (active)
CGAGAUCUCAAGUCUAACATT against ARAF | 0.535
GGUCUUCAGUGAACAGUUUTT against ZNF562 | -0.0954
GGAUAAGGACGACCAGAUUTT against HPCAL4 | 0.282
GGAUCUAUCUUAACGACCATT against GAN | -1.07 (active)
GUGUAUCUAUGGAAGAGCATT against PSMD4 | 1.46 (active)
CCUUCAAUCACCGACCUUATT against SYNJ2 | 0.0202
GCUCAAAUUGUUUUGCGUUTT against AKR1D1 | 0.211
GACUCCCAUUUGAGACUUUTT against ZMAT1 | -0.123
AGGAUAUUGUGAUUCAGCATT against POLR2G | -4.19 (active)
GGAAGUACGUUCCAUACAATT against GALNT17 | 0.392
CGGCAAUUGUUGACGUGAATT against TXNDC11 | 0.642
GGAGGAAGGUCUCAACGUATT against TCFL5 | 1.52 (active)
UCGAUGUACUGGAGACGGATT against NUCB1 | 0.232
GGAGUUCCAAUGGAAGUUATT against PSMD14 | 0.375
GGCUGGAUGUCAUUGAGAATT against SRGAP3 | -0.0961
GCAACUACUUCCGAUCUAATT against KIF17 | -0.151
CUGUAGAUCUUUGUCAAAATT against DUS4L | 0.525
